Tau fibril ThT: inhibitors of human tau fibril formation, thioflavin T binding; Potency, µM (series often up to 57.4 µM), actives largely listed as inhibitors; hit rate 2.1% among 270,000; recombinant tau K18 P301L, heparin-induced fibrillization, ThT fluorescence; also: nearly all actives have a fitted effect of over 55% in size
Target sequence (P10636 561-689 P618L limits assumed): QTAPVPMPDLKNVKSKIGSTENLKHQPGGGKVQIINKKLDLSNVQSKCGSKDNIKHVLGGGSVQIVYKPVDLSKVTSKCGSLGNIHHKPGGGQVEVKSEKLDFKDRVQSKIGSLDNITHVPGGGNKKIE
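Using a mix of unlabeled (15 uM) and Alexa 594-labeled (0.24 uM) tau K18 P301L, heparin-triggered fibrillization over 6 hr at 37 C was scored by ThT fluorescence.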
Sfp inh: inhibitors of Bacillus subtilis Sfp phosphopantetheinyl transferase; Q9F4F7; Biochemical Sfp PPTase activity, qHTS; Potency, µM, usual class: inhibitors; hit rate 3.5% among 310,000;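 also: the enzyme is Sfp with the accession as filed and its product quenches rhodamine fluorescence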
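Fluorescence-quenching assay: 15 nM Sfp-PPTase preincubated 15 min at room temperature with compound, then 5 uM rhodamine-CoA and 12.5 uM BHQ-2-labelled YbbR peptide added. Fluorescence (ex 525/em 598 nm) read at start and after 30 min; difference gives rate.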
PLK1 PBD inh: PLK1 (human) polo-box domain binding inhibition; P53350; Plk1 PBD binding of FITC phosphopeptide, fluorescence polarization; Potency, µM, actives largely listed as inhibitors; hit rate 2.8% among 360,000; also: series mostly up to about 57 µM; nearly all actives have a fitted effect of over 65% in size
VDR inhibitor: blocks the human vitamin D receptor; hit rate 0.93% among 400,000; Potency, µM, hits mostly inhibitors; P11473; VDR-SRC2-3 peptide fluorescence polarization, 2 h
Target sequence (P11473 whole entry, looked up): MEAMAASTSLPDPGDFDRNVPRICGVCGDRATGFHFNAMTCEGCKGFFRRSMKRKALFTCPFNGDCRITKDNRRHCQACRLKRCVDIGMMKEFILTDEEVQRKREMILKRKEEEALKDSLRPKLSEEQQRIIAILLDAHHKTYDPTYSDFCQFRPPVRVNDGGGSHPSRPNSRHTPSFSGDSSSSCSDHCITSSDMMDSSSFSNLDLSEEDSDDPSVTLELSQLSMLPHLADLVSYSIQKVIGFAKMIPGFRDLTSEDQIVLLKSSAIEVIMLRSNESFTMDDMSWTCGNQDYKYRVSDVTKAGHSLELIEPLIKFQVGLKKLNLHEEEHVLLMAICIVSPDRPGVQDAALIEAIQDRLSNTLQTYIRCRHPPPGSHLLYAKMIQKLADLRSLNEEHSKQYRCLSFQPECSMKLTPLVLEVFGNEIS
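Inhibition of the VDR/SRC2-3 peptide interaction is quantified by fluorescence polarization. Compounds (23 nl, pintool) incubate with the reagents for 2 hours at ambient room temperature.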
Tau fluor cs: counter-screen for tau fibril formation inhibitors. tau K18 P301L Alexa594 fluorescence, heparin fibrillization. Potency, µM (top dose mostly 57.7 µM). hit rate 0.93% among 280,000. AID 1463; also: nearly all actives have a fitted effect of over 55% in size
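Human tau K18 P301L (15 uM unlabeled, 0.24 uM Alexa 594-labeled) in 100 mM sodium acetate pH 7 with 20 uM heparin, 6 hr at 37 C. ThT 30 uM added, 1 hr ambient; Alexa 594 FP and total fluorescence read at 555/632 nm.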
Tau fibril FP: inhibitors of human tau fibril formation | P10636 | K18 P301L tau heparin fibrillization, Alexa594 FP, 6 h | Potency, µM (series often up to 57.7 µM), hits mostly inhibitors | hit rate 0.39% among 280,000 | AID 1468; also: nearly all actives have a fitted effect of over 55% in size
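Compound effects on tau fibrillization are measured by Alexa 594 fluorescence polarization (ex 555, em 632 nm). K18 P301L tau is used at 15 uM with 0.24 uM labeled tracer, and 20 uM heparin induces aggregation over 6 hr at 37 C.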
VDR inh confirm: confirmation of human vitamin D receptor inhibitors; hit rate 89% among 840; shares compounds with VDR inhibitor; Potency, µM, hits mostly inhibitors; VDR-coactivator inhibition assay, qHTS confirmation
VDR FP: blocks human VDR-coactivator binding in fluorescein assay. Potency, µM (series often up to 57.1 µM), hits mostly inhibitors. hit rate 48% among 840. AID 602200. VDR-coactivator binding, fluorescein fluorescence polarization. shares compounds with VDR inhibitor
VDR bla reporter: confirmation of human vitamin D receptor inhibitors in reporter cells; hit rate 23% among 840; Potency, µM (titrated, usually from 46.1 µM), usual class: inhibitors; shares compounds with VDR inhibitor; VDR beta-lactamase reporter cells, FRET ratio; cells co-treated with VDR agonist LG190178
VDR cytotox: cell toxicity, VDR inhibitor hit counter-screen. hit rate 18% among 840. shares compounds with VDR inhibitor. Potency, µM (highest dose often 48.3 µM), usual class: cytotoxic. cytotoxicity counter-screen, cell viability, qHTS; also: nearly all actives have a fitted effect of over 75% in size
Large screens that a line does not name were inactive (follow-up assays come after a bar, where shown). The list is not random: actives were taken first. Their share in the collection is about 6%. Calls follow the shape of the dose curve; as a rule, active = well fitted curve in the direction sought with a large enough effect; inconclusive = small, poorly fitted or top-dose-only effect, or another doubt; inactive = no such curve, though single readings can be large; an effect the other way counts as inactive or inconclusive.

Cc1cccc(N2CCN(C(=O)c3ccc4nc[nH]c4c3)CC2)c1C	none
CCc1ccc(NC(=O)c2sc3nc(C)cc(C)c3c2NC(=O)c2ccccc2OC)cc1	none (no result: Sfp inh, PLK1 PBD inh)
Cc1ccc(N2C(=O)N(CC(=O)Nc3ccc([N+](=O)[O-])cc3)C(=O)C2C)cc1 (stereo not given)	none (no result: Tau fibril ThT, Tau fluor cs, Tau fibril FP)
O=c1[nH]c(/C=C/c2ccccc2)c([N+](=O)[O-])c(=O)[nH]1	VDR inhibitor 22µM (no result: Tau fibril ThT, Tau fluor cs, Tau fibril FP) | VDR inh confirm 24 | VDR FP inconclusive | VDR bla reporter inactive | VDR cytotox inactive
COC(=O)c1cccc(NC(=S)Nc2cccc(Cl)c2C)c1	Tau fibril FP inconclusive
NCCNc1ccc([N+](=O)[O-])c(Sc2nc3ccccc3[nH]2)c1	Tau fibril ThT inconclusive, Tau fluor cs inconclusive
Cc1ccc(/C=C(\CCC(=O)O)c2nc3ccccc3s2)cc1[N+](=O)[O-]	Tau fibril ThT inconclusive, PLK1 PBD inh inconclusive
O=C(Cn1nnc(-c2cccc(C(F)(F)F)c2)n1)NCc1ccc(F)cc1	none (no result: Sfp inh, PLK1 PBD inh)
CCOC(=O)COc1ccc(/C=C/[N+](=O)[O-])c(OCC(=O)OCC)c1	Tau fibril ThT inconclusive, PLK1 PBD inh inconclusive, VDR inhibitor 13µM | VDR inh confirm 6.7 | VDR FP inconclusive | VDR bla reporter inconclusive | VDR cytotox 13µM
O=C(CCCc1ccccn1)c1ccccc1	none (no result: Tau fibril ThT, Sfp inh, Tau fluor cs, Tau fibril FP)
O=c1[nH]c(/C=C/c2cccnc2)c([N+](=O)[O-])c(=O)[nH]1	Tau fibril ThT inconclusive
CCOc1ccc(/C=C/[N+](=O)[O-])c2ccccc12	Tau fibril ThT inconclusive, Sfp inh 8.9µM, PLK1 PBD inh 3.4µM, VDR inhibitor 20µM, Tau fibril FP inconclusive | VDR inh confirm 6.7 | VDR FP inconclusive | VDR bla reporter inconclusive | VDR cytotox inconclusive
COCCNC(=O)C(C)N1c2cccc3cccc(c23)S1(=O)=O (stereo not given)	PLK1 PBD inh inconclusive
COC(=O)c1ccc(OCC2c3cc(OC)c(OC)cc3CCN2C(=O)c2ccc(OC)cc2)cc1 (stereo not given)	none (no result: Sfp inh, PLK1 PBD inh)
Cc1ccc(C(C2=C(O)CC(C)(C)CC2=O)C2C(=O)CC(C)(C)CC2=O)s1 (stereo not given)	Sfp inh 35µM, PLK1 PBD inh 4.7µM, VDR inhibitor 50µM | VDR inh confirm 11 | VDR FP 7.9µM | VDR bla reporter inactive | VDR cytotox inconclusive
O=C(NNc1cc(Br)c(O)c(Br)c1)c1ccccc1	Tau fibril ThT 5µM, VDR inhibitor 79µM, Tau fluor cs inconclusive, Tau fibril FP 16µM | VDR inh confirm inconclusive | VDR FP inconclusive | VDR bla reporter inactive | VDR cytotox inactive
Cc1nnc(Sc2cc(NCCCO)c([N+](=O)[O-])c3nonc23)s1	Tau fibril ThT 6.3µM, Sfp inh 3.2µM, PLK1 PBD inh 5.3µM, VDR inhibitor 45µM, Tau fluor cs inconclusive | VDR inh confirm 13 | VDR FP 11µM | VDR bla reporter inconclusive | VDR cytotox inconclusive
O=c1[nH]c(/C=C\c2cccc(Cl)c2)nc(O)c1[N+](=O)[O-]	VDR inhibitor 28µM (no result: Tau fibril ThT, Tau fluor cs, Tau fibril FP) | VDR inh confirm 13 | VDR FP inconclusive | VDR bla reporter inactive | VDR cytotox inactive

From PubChem BioAssay
